Measured values: PubChem BioAssay
Where “and” joins values, the source holds several entries; their conditions need not be identical. Equal entries are not always repeated. Unmarked numbers belong to inactive results. The list shows a part of the results. Calls of active or inactive are those of the source. Unless noted, no stated cut-off is given here; in the data, active means inhibition above about 44%; inactive means the rest.

Tests used:
[1] = molecular target: Nuclear receptor coactivator 3 (Homo sapiens) (UniProt Q9Y6Q9); assay: NCOA3 GAL4-fusion reporter inhibition – cell-based, luminescence, quadruplicate, confirmation (AID 588792;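 active means mean inhibition over 43.08%, the solvent-only control mean plus 3 SD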;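 further: 0% = DMSO treated cells and 100% = gossypol at 36 µM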); settings: HEK293 GAL4-SRC3 luciferase reporter, at 3.6 µM, active compounds read high
Sequence of Nuclear receptor coactivator 3 (Homo sapiens) (Q9Y6Q9 whole entry, looked up, the tested form may be a part): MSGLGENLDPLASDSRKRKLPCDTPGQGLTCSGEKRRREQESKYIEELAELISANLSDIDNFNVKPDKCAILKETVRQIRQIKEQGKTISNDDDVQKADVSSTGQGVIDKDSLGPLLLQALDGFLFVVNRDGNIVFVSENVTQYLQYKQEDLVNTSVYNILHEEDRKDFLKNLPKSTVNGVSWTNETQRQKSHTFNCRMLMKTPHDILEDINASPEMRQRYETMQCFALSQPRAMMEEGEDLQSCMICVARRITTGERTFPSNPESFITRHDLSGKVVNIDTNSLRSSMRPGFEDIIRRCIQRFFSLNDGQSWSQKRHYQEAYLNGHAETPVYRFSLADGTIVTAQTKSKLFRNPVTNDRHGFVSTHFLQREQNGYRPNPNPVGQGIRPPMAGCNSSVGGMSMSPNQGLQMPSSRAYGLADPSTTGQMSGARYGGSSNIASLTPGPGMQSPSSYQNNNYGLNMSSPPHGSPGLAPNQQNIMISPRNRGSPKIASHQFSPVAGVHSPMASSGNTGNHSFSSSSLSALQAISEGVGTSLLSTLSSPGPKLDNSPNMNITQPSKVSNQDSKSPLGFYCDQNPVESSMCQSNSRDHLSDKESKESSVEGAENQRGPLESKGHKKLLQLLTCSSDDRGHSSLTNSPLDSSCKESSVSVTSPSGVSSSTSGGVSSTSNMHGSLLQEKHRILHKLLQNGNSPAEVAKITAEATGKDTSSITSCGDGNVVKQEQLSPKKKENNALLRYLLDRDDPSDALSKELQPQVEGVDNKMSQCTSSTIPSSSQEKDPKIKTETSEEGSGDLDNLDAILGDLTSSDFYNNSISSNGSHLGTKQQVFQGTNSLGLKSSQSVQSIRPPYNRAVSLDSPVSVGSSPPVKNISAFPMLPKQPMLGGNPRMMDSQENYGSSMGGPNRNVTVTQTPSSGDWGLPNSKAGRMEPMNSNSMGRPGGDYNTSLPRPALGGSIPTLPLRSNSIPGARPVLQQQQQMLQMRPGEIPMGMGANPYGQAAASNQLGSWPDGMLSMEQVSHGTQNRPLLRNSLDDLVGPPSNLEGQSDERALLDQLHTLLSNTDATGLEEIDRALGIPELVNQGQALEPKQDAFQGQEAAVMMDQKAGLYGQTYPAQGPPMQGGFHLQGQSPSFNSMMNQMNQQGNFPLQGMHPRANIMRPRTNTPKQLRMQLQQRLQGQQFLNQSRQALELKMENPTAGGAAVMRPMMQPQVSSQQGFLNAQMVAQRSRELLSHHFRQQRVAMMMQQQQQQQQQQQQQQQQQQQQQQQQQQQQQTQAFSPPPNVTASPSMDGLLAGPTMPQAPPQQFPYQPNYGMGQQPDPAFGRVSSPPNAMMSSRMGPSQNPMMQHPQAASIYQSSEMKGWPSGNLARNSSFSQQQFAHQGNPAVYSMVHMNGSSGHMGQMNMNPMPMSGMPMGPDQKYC

[2] = test system: transactivating tegument protein VP16 (Human herpesvirus 1), Gal4-VP16 luciferase reporter; assay: repression of VP16-driven luciferase reporter – cell-based, luminescence, high throughput, counter-screen for SRC3 inhibitor project (AID 588794; in the data active means inhibition above about 30%); settings: mammalian cells, at 3.6 µM, active compounds read high
[3] = StAR promoter reporter inhibitors, counter-screen for LRH-1 inverse agonist project, cell-based, luminescence, high throughput (AID 651611; in the data active means inhibition above about 28%); settings: StAR promoter luciferase reporter counterscreen, at 3.6 µM, active compounds read high
[4] = molecular target: Nuclear receptor subfamily 5 group A member 2 (Homo sapiens) (UniProt O00482); assay: NR5A2 activity suppression in reporter cells – cell-based, luminescence, confirmation (AID 651613; in the data active means inhibition above about 42%;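 further: HEK293T cells co-transfected with LRH-1 and StAR promoter luciferase reporter; 0% = vehicle wells and 100% = parental cells lacking receptor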); settings: cell-based LRH-1 luciferase reporter, inverse agonism; at 3.6 µM; active compounds read high
Sequence of Nuclear receptor subfamily 5 group A member 2 (Homo sapiens) (O00482 whole entry, looked up): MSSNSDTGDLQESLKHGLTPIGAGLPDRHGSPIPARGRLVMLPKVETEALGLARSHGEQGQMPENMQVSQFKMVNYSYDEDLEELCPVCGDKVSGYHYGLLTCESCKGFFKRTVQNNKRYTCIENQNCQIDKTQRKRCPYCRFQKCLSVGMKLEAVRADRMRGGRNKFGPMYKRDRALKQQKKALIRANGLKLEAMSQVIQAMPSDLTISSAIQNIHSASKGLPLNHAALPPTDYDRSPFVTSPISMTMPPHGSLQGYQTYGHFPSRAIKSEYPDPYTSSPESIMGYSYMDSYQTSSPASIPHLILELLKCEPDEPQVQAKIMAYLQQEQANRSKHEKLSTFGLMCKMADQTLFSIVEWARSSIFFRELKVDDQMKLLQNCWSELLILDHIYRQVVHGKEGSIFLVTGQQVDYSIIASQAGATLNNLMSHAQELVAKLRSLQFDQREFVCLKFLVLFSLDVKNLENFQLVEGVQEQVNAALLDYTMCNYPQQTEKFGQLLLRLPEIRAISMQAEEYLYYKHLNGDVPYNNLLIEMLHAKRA

[5] = molecular target: Steroidogenic factor 1 (Homo sapiens) (UniProt Q13285); assay: inverse agonism at SF1 nuclear receptor – cell-based, luminescence, high throughput, counter-screen for LRH-1 inverse agonist project (AID 651614); settings: cell-based SF1 luciferase reporter, at 3.6 µM, active compounds read high;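 further: cells cotransfected with StAR promoter reporter and SF1 expression vector; 0% = vehicle on cells with receptor and 100% = vehicle on cells lacking receptor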
Sequence of Steroidogenic factor 1 (Homo sapiens) (Q13285 whole entry, looked up, the tested form may be a part): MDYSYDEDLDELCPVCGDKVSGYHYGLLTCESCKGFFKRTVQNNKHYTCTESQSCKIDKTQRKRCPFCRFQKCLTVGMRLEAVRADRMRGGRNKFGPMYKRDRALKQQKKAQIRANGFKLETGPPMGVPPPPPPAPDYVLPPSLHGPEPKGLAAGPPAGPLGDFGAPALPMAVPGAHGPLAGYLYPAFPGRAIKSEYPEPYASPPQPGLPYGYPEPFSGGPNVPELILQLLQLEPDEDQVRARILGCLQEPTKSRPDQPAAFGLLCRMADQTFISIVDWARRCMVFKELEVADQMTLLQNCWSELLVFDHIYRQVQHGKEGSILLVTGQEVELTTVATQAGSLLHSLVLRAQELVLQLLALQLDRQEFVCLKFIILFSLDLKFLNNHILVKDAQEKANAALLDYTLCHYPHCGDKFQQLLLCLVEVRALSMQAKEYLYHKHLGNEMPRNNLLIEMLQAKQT

[6] = compounds suppressing VP16-driven luciferase signal – cell-based, luminescence, high throughput, counter-screen for LRH-1 inverse agonist project (AID 651615; in the data active means inhibition above about 33%); settings: Gal4-VP16 luciferase reporter cells, at 3.6 µM, active compounds read high
[7] = molecular target: Photoreceptor-specific nuclear receptor (Homo sapiens) (UniProt Q9Y5X4); assay: retest of NR2E3-NCOR disrupting agonists – cell-based, luminescence, CHO-S two-hybrid, confirmation (AID 624378;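 active means average inhibition above a cutoff equal to the mean inhibition of all tested compounds plus one SD, cut at about 70% in these data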;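 further: 0% = DMSO in NR2E3 cells and 100% = DMSO in cells lacking NR2E3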); settings: CHO-S mammalian two-hybrid NR2E3-NCOR, luciferase luminescence; at 3.98 µM; active compounds read high
Sequence of Photoreceptor-specific nuclear receptor (Homo sapiens) (Q9Y5X4 whole entry, looked up): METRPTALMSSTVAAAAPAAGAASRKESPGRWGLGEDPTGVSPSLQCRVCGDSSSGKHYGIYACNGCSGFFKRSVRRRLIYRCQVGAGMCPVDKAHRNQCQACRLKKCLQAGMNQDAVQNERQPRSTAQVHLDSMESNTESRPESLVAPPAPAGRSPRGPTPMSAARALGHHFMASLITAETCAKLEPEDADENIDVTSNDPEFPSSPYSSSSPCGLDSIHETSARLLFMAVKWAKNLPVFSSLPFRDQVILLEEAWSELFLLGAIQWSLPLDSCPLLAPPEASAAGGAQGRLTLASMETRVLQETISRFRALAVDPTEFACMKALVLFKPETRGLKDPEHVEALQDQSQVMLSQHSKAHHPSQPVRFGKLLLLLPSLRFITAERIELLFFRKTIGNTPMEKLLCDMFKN

[8] = nonselective effects on VP16 transactivation – cell-based, luminescence, CHO-S, high throughput, counter-screen for NR2E3 agonist project, confirmation (AID 624379;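 active means mean inhibition above a cutoff equal to the average over all tested compounds plus one standard deviation, cut at about 70% in these data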;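 further: 0% = DMSO with VP16-transfected cells and 100% = DMSO with cells lacking VP16; higher means less reporter light so more repression of VP16 activity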); settings: CHO-S GAL4-VP16 luciferase reporter, at 3.98 µM, active compounds read high
[9] = test system: transactivating tegument protein VP16 (Human herpesvirus 1); assay: compounds suppressing VP16-driven luciferase signal – cell-based, luminescence, single concentration, counter-screen for SRC2 inhibitor project (AID 652007; in the data active means inhibition above about 36%); settings: cell-based VP16 transactivation luciferase reporter, at 8.9 µM, active compounds read high
[10] = molecular target: Nuclear receptor coactivator 2 (Homo sapiens) (UniProt Q15596); assay: inhibition of GAL4-SRC2 driven luciferase expression – cell-based, luminescence, HEK293, triplicate, confirmation (AID 652008;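 active means mean inhibition above 46.5%, the solvent-only control mean plus 3 SD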;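 further: 0% = DMSO-treated cells and 100% = Gossypol at 36 µM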); settings: HEK293 GAL4-SRC2 luciferase reporter, at 8.9 µM, active compounds read high
Sequence of Nuclear receptor coactivator 2 (Homo sapiens) (Q15596 whole entry, looked up, the tested form may be a part): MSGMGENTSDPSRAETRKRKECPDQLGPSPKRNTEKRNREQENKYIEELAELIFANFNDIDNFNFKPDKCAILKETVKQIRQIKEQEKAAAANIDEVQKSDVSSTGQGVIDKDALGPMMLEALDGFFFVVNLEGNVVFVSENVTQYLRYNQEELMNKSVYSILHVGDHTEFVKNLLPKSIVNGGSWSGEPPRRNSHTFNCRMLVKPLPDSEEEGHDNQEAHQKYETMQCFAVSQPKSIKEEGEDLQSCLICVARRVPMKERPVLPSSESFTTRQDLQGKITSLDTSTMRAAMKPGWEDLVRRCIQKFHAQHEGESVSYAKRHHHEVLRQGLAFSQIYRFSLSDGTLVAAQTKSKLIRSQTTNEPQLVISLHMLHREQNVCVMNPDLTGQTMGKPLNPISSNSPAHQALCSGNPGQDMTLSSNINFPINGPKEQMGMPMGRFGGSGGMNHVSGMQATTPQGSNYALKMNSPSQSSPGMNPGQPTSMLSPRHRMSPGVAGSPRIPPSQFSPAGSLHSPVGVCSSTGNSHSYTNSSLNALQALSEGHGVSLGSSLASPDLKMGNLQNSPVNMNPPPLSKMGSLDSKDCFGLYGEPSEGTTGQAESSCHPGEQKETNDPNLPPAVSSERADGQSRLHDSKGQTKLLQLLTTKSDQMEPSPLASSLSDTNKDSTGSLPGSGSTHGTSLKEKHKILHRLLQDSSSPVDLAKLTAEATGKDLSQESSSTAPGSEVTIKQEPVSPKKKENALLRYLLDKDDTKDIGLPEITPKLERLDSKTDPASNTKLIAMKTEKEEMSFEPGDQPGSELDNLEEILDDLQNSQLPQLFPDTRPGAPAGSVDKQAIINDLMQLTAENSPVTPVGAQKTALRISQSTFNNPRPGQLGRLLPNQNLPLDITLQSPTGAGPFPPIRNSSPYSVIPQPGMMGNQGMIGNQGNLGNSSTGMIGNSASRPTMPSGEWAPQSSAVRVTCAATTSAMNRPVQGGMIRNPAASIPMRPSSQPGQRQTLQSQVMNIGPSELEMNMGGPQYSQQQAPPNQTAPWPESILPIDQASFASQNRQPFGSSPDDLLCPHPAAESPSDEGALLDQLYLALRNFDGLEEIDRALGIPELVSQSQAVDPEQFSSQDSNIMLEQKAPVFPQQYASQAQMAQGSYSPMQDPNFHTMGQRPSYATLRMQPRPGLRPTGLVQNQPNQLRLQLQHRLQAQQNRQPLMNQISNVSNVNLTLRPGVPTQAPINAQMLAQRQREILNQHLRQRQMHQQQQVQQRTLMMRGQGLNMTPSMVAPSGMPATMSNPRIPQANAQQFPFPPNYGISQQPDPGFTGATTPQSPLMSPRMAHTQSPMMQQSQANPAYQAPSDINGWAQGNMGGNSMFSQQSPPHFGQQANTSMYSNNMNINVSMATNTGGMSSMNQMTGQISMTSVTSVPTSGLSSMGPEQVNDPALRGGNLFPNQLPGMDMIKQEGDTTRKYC

[11] = VP16-driven transactivation reporter suppression – cell-based, luminescence, HEK293, counter-screen for COUP-TFII antagonist project (AID 687007; in the data active means inhibition above about 13%); settings: HEK293 Gal4-VP16 luciferase reporter, at 8.5 µM, active compounds read high
[12] = molecular target: COUP transcription factor 2 (Homo sapiens) (UniProt P24468); assay: retest of COUP-TFII reporter suppressors – cell-based, luciferase reporter, HEK293, triplicate, confirmation (AID 687008;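 active means mean inhibition over three repeats above a set limit taken from the earlier primary screen, cut at about 38% in these data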;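 further: 100% = cells given the luciferase reporter alone without the COUP-TF2 vector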); settings: HEK293 NGFI-A luciferase reporter, luminescence; at 8.5 µM; active compounds read high
Sequence of COUP transcription factor 2 (Homo sapiens) (P24468 whole entry, looked up): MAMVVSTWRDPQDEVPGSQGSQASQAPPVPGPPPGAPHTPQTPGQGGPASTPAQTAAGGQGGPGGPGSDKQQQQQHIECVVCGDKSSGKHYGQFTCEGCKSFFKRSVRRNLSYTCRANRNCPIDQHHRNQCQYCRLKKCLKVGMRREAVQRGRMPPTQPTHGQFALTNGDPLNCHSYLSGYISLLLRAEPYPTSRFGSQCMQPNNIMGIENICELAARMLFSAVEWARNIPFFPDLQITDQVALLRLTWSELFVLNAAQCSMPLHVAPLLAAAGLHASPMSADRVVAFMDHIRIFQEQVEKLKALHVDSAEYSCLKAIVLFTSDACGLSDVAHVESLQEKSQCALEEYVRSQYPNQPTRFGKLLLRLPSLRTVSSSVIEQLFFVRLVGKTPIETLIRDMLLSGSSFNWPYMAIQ

Structure (SMILES)	inhibition [1]	inhibition [2]	inhibition [3]	inhibition [4]	inhibition [5]	inhibition [6]	inhibition [7]	inhibition [8] [%]	inhibition [9]	inhibition [10]	inhibition [11]	inhibition [12]
C=CS(=O)(=O)N(Cc1ccccc1Br)[C@H](CO)Cc1ccccc1	24.3%	0.02%	20.1%	32.2%	48.7% (active)	23.2%	–	–	–	–	–	–
c1cnc2c(c1)ccc1cccnc12	42.2%	31.6% (active)	70.5% (active) and 77.1% (active)	104% (active)	59.1% (active) and 70.5% (active)	50.6% (active) and 74.9% (active)	–	–	–	–	–	–
Brc1ccc(C2=Nn3c(nnc3-c3n[nH]c4c3CCC4)SC2)cc1	26%	-11.4%	50.6% (active)	49% (active)	51% (active)	-33.2%	–	–	–	–	–	–
c1ccc(-c2csc3ncnc(NCC4COc5ccccc5O4)c23)cc1 (stereo unspecified)	8.5%	53% (active)	34.8% (active)	57.8% (active)	62.5% (active)	60.4% (active)	–	–	–	–	–	–
O=C(OC12CC3CC(CC(C3)C1)C2)c1ccc(NCc2cc(O)ccc2O)cc1	89.3% (active)	59.6% (active)	66.5% (active)	82.9% (active)	80.2% (active)	86% (active)	78.1% (active)	18.6	95.5% (active)	96.4% (active)	79.4% (active)	103% (active)
CC(=O)c1cn(CC(=O)Nc2ccc(C)cc2C)c2ccccc12	11.1%	28.2%	11.3%	71.5% (active)	64.5% (active)	47.4% (active)	–	–	–	–	–	–
Cc1ccc(NC(=O)c2cc(Cl)ccc2[N+](=O)[O-])cc1C	27.3%	18.5%	16.6%	36.5%	34.6%	19.6%	–	–	–	–	–	–
O=C(NC1CCCCCCC1)c1cc(COc2ccc3ncccc3c2)on1	17.3%	40.2% (active)	25.3%	55% (active)	54.8% (active)	51.6% (active)	–	–	–	–	–	–
Cn1nccc1C(=O)NC1CCCc2c1cnn2-c1ccc(C(C)(C)C)cc1 (stereo unspecified)	15%	49.3% (active)	42.5% (active)	63.5% (active)	69.7% (active)	58.2% (active)	–	–	–	–	–	–
COc1cc(C)c(Br)cc1S(=O)(=O)NCc1ccncc1	9.21%	30.9% (active)	14.3%	49% (active)	38.5%	38% (active)	–	–	–	–	–	–
CN(CCOc1ccc(Cl)cc1)C(=O)c1cccc(S(=O)(=O)N2CCN(c3ccc(F)cc3)CC2)c1	24.4%	41.2% (active)	24.3%	60.9% (active)	63.8% (active)	53.2% (active)	–	–	–	–	–	–
CCOc1ccc(OCc2ccc(C(=O)NN=Cc3ccc[nH]3)cc2)cc1	38.9%	78.4% (active)	76.2% (active)	104% (active)	90.6% (active)	87.1% (active)	–	–	–	–	–	–
CCCCCc1ccc(OCCCC[n+]2cccc(C)c2)c(CCCCC)c1	17.4%	39% (active)	31.7% (active)	74.2% (active)	68.9% (active)	71.2% (active)	–	–	–	–	–	–
CCOC(=O)C1=Nc2ccccc2C1=[N+]=[N-]	35.7%	46% (active)	14.1%	53.3% (active)	45.2% (active)	53.2% (active)	–	–	–	–	–	–
CCC(C)(C)c1ccc(OCCCC[n+]2ccccc2)c(C(C)(C)CC)c1	26.1%	37.4% (active)	16.3%	64% (active)	55.6% (active)	60.8% (active)	–	–	–	–	–	–
Cc1nnsc1S(=O)c1ccc(Cl)c(Cl)c1 (stereo unspecified)	34.3%	9.36%	25.5%	64.4% (active)	66.4% (active)	20.8%	–	–	–	–	–	–
N#CC(c1cccc(Cl)c1)c1ccc2c(C(F)(F)F)cc(C(F)(F)F)nc2n1 (stereo unspecified)	59.4% (active)	84% (active)	82.3% (active)	107% (active)	95.5% (active)	88.9% (active)	–	–	–	–	–	–
COc1ccc(OC)c2nc3c(C(=O)NCCN(C)C)cccc3nc12	-25.8%	65% (active)	53.2% (active)	77.8% (active)	70.5% (active)	75.7% (active)	–	–	–	–	–	–
CCOC(=O)c1c2c(n(-c3ccc(OC)cc3)c1C)C(=O)C(=O)c1ccccc1-2	45.9% (active)	33.8% (active)	63% (active)	66.5% (active)	63.8% (active)	50.3% (active)	–	–	–	–	–	–
O=[N+]([O-])c1ccc(O)c(/C=N/Nc2nc3ccccc3[nH]2)c1	64% (active)	62.7% (active)	80.6% (active)	97.5% (active)	84.3% (active)	83% (active)	–	–	–	–	–	–

Structure (SMILES)	inhibition [1]	inhibition [2]	inhibition [3]	inhibition [4]	inhibition [5]	inhibition [6]	inhibition [7]	inhibition [8] [%]	inhibition [9]	inhibition [10]	inhibition [11]	inhibition [12]
CCCC(=O)NC(c1ccc(N(C)C)cc1)c1ccc2cccnc2c1O (stereo unspecified)	78.2% (active)	77% (active)	91.9% (active)	104% (active)	91.3% (active)	89.2% (active)	–	–	–	–	–	–
CCN1/C(=C\c2ccc3cc(C)ccc3[n+]2CC)Sc2cc(C)c(C)cc21	34.9%	57.5% (active)	32.8% (active)	82.5% (active)	72.8% (active)	65.6% (active)	–	–	–	–	–	–
Cc1sc(NC(=O)c2ccco2)c(C(c2cccnc2)N2CCN(c3ccc(F)cc3)CC2)c1C (stereo unspecified)	19.5%	31.9% (active)	24.4%	61.9% (active)	60.2% (active)	53.9% (active)	–	–	–	–	–	–
CCOc1cc(/C=C2\CCC/C(=C\c3cc(Cl)c(O)c(OCC)c3)C2=O)cc(Cl)c1O	43.9% (active)	21.8%	11.2%	47.7% (active)	61.1% (active)	46.4% (active)	–	–	–	–	–	–
c1ccc(CCNc2nc(-c3ccccn3)nc3ccccc23)cc1	22.7%	41% (active)	58.5% (active)	91.9% (active)	82.7% (active)	69.1% (active)	–	–	–	–	–	–
Clc1cccc(CNc2ccn3nc(-c4ccc(OCc5ccccc5)cc4)cc3n2)c1	-4.23%	35.7% (active)	23.4%	40.9%	51% (active)	56.4% (active)	–	–	–	–	–	–
Cc1ccnc(NC(=O)CCCOc2cc(=O)n(C)c3ccccc23)c1	3.13% and 25%	-1.88% and -14.4%	61% (active) and 59.3% (active)	91.4% (active) and 81.7% (active)	67.8% (active) and 59.8% (active)	23.5% and 8.09%	–	–	–	–	–	–
COc1ccc(OC)c(NC(=O)c2nnn(Cc3ccccc3C)c2N)c1	4.83%	29.9% (active)	20.2%	44.5% (active)	52.9% (active)	57.3% (active)	–	–	–	–	–	–
CCOc1ccc(-n2c(-c3ccccc3)c[n+]3c2CCCCC3)cc1	28.7%	52.4% (active)	29.9% (active)	90.5% (active)	72.3% (active)	66.2% (active)	–	–	–	–	–	–
COc1ccc(-c2n(CC(=O)OC3CC(C)CCC3C(C)C)c3ccccc3[n+]2C)cc1 (stereo unspecified)	57.5% (active)	61.3% (active)	59.1% (active)	110% (active)	79.5% (active)	92.9% (active)	–	–	–	–	–	–
CC[C@@H](C(=O)[C@@H](C)[C@@H](O)[C@H](C)CCc1ccc(C)c(O)c1C(=O)O)[C@H]1O[C@](CC)([C@H]2CC[C@](O)(CC)[C@H](C)O2)C[C@@H]1C	26.4%	58% (active)	60.5% (active)	51.9% (active)	61.2% (active)	60% (active)	–	–	–	–	–	–
COc1ccc(-n2c(-c3ccc(Br)cc3)c[n+]3c2CCc2ccccc2-3)cc1	32.4%	36.3% (active)	22.1%	96.4% (active)	65% (active)	73% (active)	–	–	–	–	–	–
COc1cc(N(C)C)ccc1C=c1c2ccccc2n2c1cc(-c1ccccc1)[n+]2C	57.7% (active)	67.2% (active)	56.9% (active)	109% (active)	87.4% (active)	92.5% (active)	–	–	–	–	–	–
COc1ccc(-n2c(-c3ccc(Cl)cc3)c[n+]3c2CCc2ccccc2-3)cc1	16.3%	45.2% (active)	30.1% (active)	79.2% (active)	69.1% (active)	70.5% (active)	–	–	–	–	–	–
COc1ccc(C(=O)C2CCCN(Cc3cccn3-c3ccc(Cl)cn3)C2)c(OC)c1 (stereo unspecified)	17.1%	25.5%	19%	47.7% (active)	47.4% (active)	41.2% (active)	–	–	–	–	–	–
Cc1ccc(C(=O)C[n+]2cc(-c3ccc(C)cc3)n3c2CCCCC3)cc1	25.2%	53.5% (active)	38% (active)	80.2% (active)	75.7% (active)	70.4% (active)	–	–	–	–	–	–
C[C@H]1CCC/C=C/[C@@H]2C[C@H](O)C[C@H]2[C@H](O)[C@H](S(=O)c2ccc(O)cc2)CC(=O)O1 (stereo partly specified)	71.7% (active)	77.6% (active)	77.7% (active)	84.4% (active)	76.6% (active)	77.6% (active)	–	–	–	–	–	–
Cc1ccc2c(c1C)-c1c(ccc(C)c1C)C(=O)C2=O	58% (active)	34.3% (active)	64.4% (active)	72% (active)	80.5% (active)	73.8% (active)	–	–	–	–	–	–
Nc1cc(Cc2ccccc2)ccc1O	-9.82%	-12.4%	9.01%	25.7%	33.2%	-10.3%	–	–	–	–	–	–
CCN1/C(=C/c2ccc3cc(C)ccc3[n+]2CC)Sc2cc(C)ccc21	26.1%	64% (active)	39.8% (active)	108% (active)	75.6% (active)	83.3% (active)	–	–	–	–	–	–
